This is an account of results in article PMC8222333, “AsCas12a ultra nuclease facilitates the rapid generation of therapeutic cell medicines”.

The chains are these.
B1: ATAT (dsDNA)
DNA 1: GCTATCTAGTGCTCAGTACGCACTGATATAGGAAACTTCTGGCAGGACCAGGTCATGAGATCGGAAGAGCACACGTCTGAACTCCAGTCA
DNA 2: TGACTGGAGTTCAGACGTGTGCTCTTCCGATCTCATGACCTGGTCCTGCCAGAAGTTTCCTATATCAGTGCGTACTGAGCACTAGATAGC
RNA: AAUUUCUACUCUUGUAGAUAGGAAACUUCUGGCAGGACC
B2: CCCA (dsDNA)
DNA 1: GCTATCTAGTGCTCAGTACGCACTGCCCAAGGAAACTTCTGGCAGGACCAGGTCATGAGATCGGAAGAGCACACGTCTGAACTCCAGTCA
DNA 2: TGACTGGAGTTCAGACGTGTGCTCTTCCGATCTCATGACCTGGTCCTGCCAGAAGTTTCCTTGGGCAGTGCGTACTGAGCACTAGATAGC
RNA: AAUUUCUACUCUUGUAGAUAGGAAACUUCUGGCAGGACC
B3: ATCA (dsDNA)
DNA 1: GCTATCTAGTGCTCAGTACGCACTGATCAAGGAAACTTCTGGCAGGACCAGGTCATGAGATCGGAAGAGCACACGTCTGAACTCCAGTCA
DNA 2: TGACTGGAGTTCAGACGTGTGCTCTTCCGATCTCATGACCTGGTCCTGCCAGAAGTTTCCTTGATCAGTGCGTACTGAGCACTAGATAGC
RNA: AAUUUCUACUCUUGUAGAUAGGAAACUUCUGGCAGGACC
B4: CATC (dsDNA)
DNA 1: GCTATCTAGTGCTCAGTACGCACTGCATCAGGAAACTTCTGGCAGGACCAGGTCATGAGATCGGAAGAGCACACGTCTGAACTCCAGTCA
DNA 2: TGACTGGAGTTCAGACGTGTGCTCTTCCGATCTCATGACCTGGTCCTGCCAGAAGTTTCCTGATGCAGTGCGTACTGAGCACTAGATAGC
RNA: AAUUUCUACUCUUGUAGAUAGGAAACUUCUGGCAGGACC
B5: CCCG (dsDNA)
DNA 1: GCTATCTAGTGCTCAGTACGCACTGCCCGAGGAAACTTCTGGCAGGACCAGGTCATGAGATCGGAAGAGCACACGTCTGAACTCCAGTCA
DNA 2: TGACTGGAGTTCAGACGTGTGCTCTTCCGATCTCATGACCTGGTCCTGCCAGAAGTTTCCTCGGGCAGTGCGTACTGAGCACTAGATAGC
RNA: AAUUUCUACUCUUGUAGAUAGGAAACUUCUGGCAGGACC
B6: ATGC (dsDNA)
DNA 1: GCTATCTAGTGCTCAGTACGCACTGATGCAGGAAACTTCTGGCAGGACCAGGTCATGAGATCGGAAGAGCACACGTCTGAACTCCAGTCA
DNA 2: TGACTGGAGTTCAGACGTGTGCTCTTCCGATCTCATGACCTGGTCCTGCCAGAAGTTTCCTGCATCAGTGCGTACTGAGCACTAGATAGC
RNA: AAUUUCUACUCUUGUAGAUAGGAAACUUCUGGCAGGACC
B7: CATG (dsDNA)
DNA 1: GCTATCTAGTGCTCAGTACGCACTGCATGAGGAAACTTCTGGCAGGACCAGGTCATGAGATCGGAAGAGCACACGTCTGAACTCCAGTCA
DNA 2: TGACTGGAGTTCAGACGTGTGCTCTTCCGATCTCATGACCTGGTCCTGCCAGAAGTTTCCTCATGCAGTGCGTACTGAGCACTAGATAGC
RNA: AAUUUCUACUCUUGUAGAUAGGAAACUUCUGGCAGGACC
B8: CTCT (dsDNA)
DNA 1: GCTATCTAGTGCTCAGTACGCACTGCTCTAGGAAACTTCTGGCAGGACCAGGTCATGAGATCGGAAGAGCACACGTCTGAACTCCAGTCA
DNA 2: TGACTGGAGTTCAGACGTGTGCTCTTCCGATCTCATGACCTGGTCCTGCCAGAAGTTTCCTAGAGCAGTGCGTACTGAGCACTAGATAGC
RNA: AAUUUCUACUCUUGUAGAUAGGAAACUUCUGGCAGGACC
B9: CTAG (dsDNA)
DNA 1: GCTATCTAGTGCTCAGTACGCACTGCTAGAGGAAACTTCTGGCAGGACCAGGTCATGAGATCGGAAGAGCACACGTCTGAACTCCAGTCA
DNA 2: TGACTGGAGTTCAGACGTGTGCTCTTCCGATCTCATGACCTGGTCCTGCCAGAAGTTTCCTCTAGCAGTGCGTACTGAGCACTAGATAGC
RNA: AAUUUCUACUCUUGUAGAUAGGAAACUUCUGGCAGGACC
B10: CTGT (dsDNA)
DNA 1: GCTATCTAGTGCTCAGTACGCACTGCTGTAGGAAACTTCTGGCAGGACCAGGTCATGAGATCGGAAGAGCACACGTCTGAACTCCAGTCA
DNA 2: TGACTGGAGTTCAGACGTGTGCTCTTCCGATCTCATGACCTGGTCCTGCCAGAAGTTTCCTACAGCAGTGCGTACTGAGCACTAGATAGC
RNA: AAUUUCUACUCUUGUAGAUAGGAAACUUCUGGCAGGACC
B11: ATCT (dsDNA)
DNA 1: GCTATCTAGTGCTCAGTACGCACTGATCTAGGAAACTTCTGGCAGGACCAGGTCATGAGATCGGAAGAGCACACGTCTGAACTCCAGTCA
DNA 2: TGACTGGAGTTCAGACGTGTGCTCTTCCGATCTCATGACCTGGTCCTGCCAGAAGTTTCCTAGATCAGTGCGTACTGAGCACTAGATAGC
RNA: AAUUUCUACUCUUGUAGAUAGGAAACUUCUGGCAGGACC
B12: CTAT (dsDNA)
DNA 1: GCTATCTAGTGCTCAGTACGCACTGCTATAGGAAACTTCTGGCAGGACCAGGTCATGAGATCGGAAGAGCACACGTCTGAACTCCAGTCA
DNA 2: TGACTGGAGTTCAGACGTGTGCTCTTCCGATCTCATGACCTGGTCCTGCCAGAAGTTTCCTATAGCAGTGCGTACTGAGCACTAGATAGC
RNA: AAUUUCUACUCUUGUAGAUAGGAAACUUCUGGCAGGACC
B13: CGTT (dsDNA)
DNA 1: GCTATCTAGTGCTCAGTACGCACTGCGTTAGGAAACTTCTGGCAGGACCAGGTCATGAGATCGGAAGAGCACACGTCTGAACTCCAGTCA
DNA 2: TGACTGGAGTTCAGACGTGTGCTCTTCCGATCTCATGACCTGGTCCTGCCAGAAGTTTCCTAACGCAGTGCGTACTGAGCACTAGATAGC
RNA: AAUUUCUACUCUUGUAGAUAGGAAACUUCUGGCAGGACC
B14: CACT (dsDNA)
DNA 1: GCTATCTAGTGCTCAGTACGCACTGCACTAGGAAACTTCTGGCAGGACCAGGTCATGAGATCGGAAGAGCACACGTCTGAACTCCAGTCA
DNA 2: TGACTGGAGTTCAGACGTGTGCTCTTCCGATCTCATGACCTGGTCCTGCCAGAAGTTTCCTAGTGCAGTGCGTACTGAGCACTAGATAGC
RNA: AAUUUCUACUCUUGUAGAUAGGAAACUUCUGGCAGGACC
B15: CATA (dsDNA)
DNA 1: GCTATCTAGTGCTCAGTACGCACTGCATAAGGAAACTTCTGGCAGGACCAGGTCATGAGATCGGAAGAGCACACGTCTGAACTCCAGTCA
DNA 2: TGACTGGAGTTCAGACGTGTGCTCTTCCGATCTCATGACCTGGTCCTGCCAGAAGTTTCCTTATGCAGTGCGTACTGAGCACTAGATAGC
RNA: AAUUUCUACUCUUGUAGAUAGGAAACUUCUGGCAGGACC

The target of one test is dAsCas12a E174R (Acidaminococcus sp., UniProt U2UMQ6 1-1307, E174R;D908A;E993A;D1235A). Kind of test: Spec-seq (native PAGE EMSA with sequencing of bound and unbound); 25 mM Tris-HCl pH 7.4, 150 mM KCl, 5 mM MgCl2, 10% glycerol, 1 mM DTT, 40 ng/uL salmon sperm DNA; 400 nM Cas12a, 480 nM crRNA, 50 nM library, 37 C 1 h; native PAGE at room temperature; high values mean tight binding. The note with it: protein: recombinant. (Mobility shift assays separate free from complexed probe on a gel.)
Consider B1, for which the binding signal was -8.59 lnKA.

Regarding B2, the binding signal was -8.63 lnKA.

For B3, the binding signal is -8.4 lnKA.

With B4, the binding signal was -8.78 lnKA.

On to B5, for which the binding signal was -8.56 lnKA.

For the molecule B6, the binding signal was -8.95 lnKA.

For B7, the binding signal was -8.38 lnKA.

With B8, the binding signal is -8.73 lnKA.

As for B9, the binding signal is -8.81 lnKA.

Regarding B10, the binding signal was -8.89 lnKA.

As for B11, the binding signal is -8.78 lnKA.

As to B12, the binding signal was -8.81 lnKA.

Turning to B13, the binding signal is -8.95 lnKA.

As for B14, the binding signal was -8.98 lnKA.

As for B15, the binding signal is -7.55 lnKA.

In a further test the target is dAsCas12a S542R (Acidaminococcus sp., UniProt U2UMQ6 1-1307, S542R;D908A;E993A;D1235A). Described as above. The conditions noted are these: protein: recombinant.
B1: the binding signal was -8.38 lnKA.

As for B2, the binding signal is -6.21 lnKA.

Regarding B3, the binding signal was -5.58 lnKA.

As to B4, the binding signal was -8.13 lnKA.

For the molecule B5, the binding signal was -6.18 lnKA.

Take B6: the binding signal is -8.32 lnKA.

B7: the binding signal is -8.49 lnKA.

B8: the binding signal was -7.58 lnKA.

With B9, the binding signal was -8.57 lnKA.

Turning to B10, the binding signal is -8.52 lnKA.

On to B11, for which the binding signal is -7.09 lnKA.

On to B12, for which the binding signal was -8.52 lnKA.

For B13, the binding signal was -8.31 lnKA.

Consider B14, for which the binding signal was -8.41 lnKA.

In the case of B15, the binding signal is -8.31 lnKA.

The next test addresses d-enCas12a (Acidaminococcus sp., UniProt U2UMQ6 1-1307, E174R;S542R;K548R;D908A;E993A;D1235A). The test is described as above. The note with it: protein: recombinant.
Take B1: the binding signal was -5.63 lnKA.

On to B2, for which the binding signal is -3.48 lnKA.

On to B3, for which the binding signal is -1.74 lnKA.

For B4, the binding signal was -3.35 lnKA.

As for B5, the binding signal is -4.37 lnKA.

For B6, the binding signal is -5.32 lnKA.

B7: the binding signal was -4.73 lnKA.

Consider B8, for which the binding signal is -3.44 lnKA.

With B9, the binding signal was -5.78 lnKA.

On to B10, for which the binding signal is -5.79 lnKA.

Regarding B11, the binding signal is -3.06 lnKA.

Take B12: the binding signal was -5.65 lnKA.

For B13, the binding signal is -5.2 lnKA.

Turning to B14, the binding signal is -4.47 lnKA.

Consider B15, for which the binding signal is -2.95 lnKA.

The target of the next test is d-enCas12a-Ultra (Acidaminococcus sp., UniProt U2UMQ6 1-1307, E174R;S542R;K548R;M537R;F870L;D908A;E993A;D1235A). The test is described as above. The conditions noted are these: protein: recombinant.
Regarding B1, the binding signal is -3.33 lnKA.

As to B2, the binding signal was -0.7 lnKA.

For B3, the binding signal is -0.402 lnKA.

Regarding B4, the binding signal is -1.16 lnKA.

B5: the binding signal was -0.97 lnKA.

Consider B6, for which the binding signal was -2.52 lnKA.

Consider B7, for which the binding signal was -2.28 lnKA.

B8: the binding signal is -0.714 lnKA.

For B9, the binding signal is -3.2 lnKA.

B10: the binding signal was -3.21 lnKA.

Turning to B11, the binding signal is -0.664 lnKA.

B12: the binding signal was -3.31 lnKA.

For B13, the binding signal is -2.1 lnKA.

Take B14: the binding signal was -1.3 lnKA.

B15: the binding signal was -0.95 lnKA.

The next test concerns the target dAsCas12a K548R (Acidaminococcus sp., UniProt U2UMQ6 1-1307, K548R;D908A;E993A;D1235A). The test is described as above. The conditions noted are these: protein: recombinant.
With B4, the binding signal was -8.88 lnKA.
